PubChem BioAssay AID485298 (National Center for Advancing Translational Sciences (NCATS), 2010)
Among all 320,000 compounds or so, about 740 (0.23%) were called active. Inconclusive results (about 2%) are left out. For the sample, actives were picked, then their nearest neighbours and some compounds at random. A number with no mark means an inactive call. Calls come from the whole dose curve; as a rule, active = well fitted activation curve with a large enough effect; inconclusive = small, poorly fitted or top-dose-only effect; inactive = no such curve, though single readings can be large or run the other way.

Assay: qHTS Assay for Small Molecule Inhibitors of Mitochondrial Division or Activators of Mitochondrial Fusion; note: nearly all actives have a fitted effect of over 45% in size; for growth rescue (activation): % of control where 0% means no effect
Conditions: S. cerevisiae fusion-defective mutant growth rescue, CellTiterGlo 48 h; series mostly up to 46.1 µM; growth rescue (activation): at the top concentration
From the text: NIH Chemical Genomics Center [NCGC] NIH Molecular Libraries Probe Production centers Network [MLPCN] MLPCN Grant: MH081279-01 Assay Submitter (PI): Jodi M. Nunnari NCGC Assay Overview: The budding yeast S. cerevisiae is a powerful system to study mitochondrial fusion. Unlike other organisms, yeast cells without functional mitochondrial DNA (mtDNA) can be propagated and studied as long as they maintain a mitochondrial compartment and are provided with a fermentable carbon source. When mitochondrial fusion is blocked in yeast, mitochondrial tubules rapidly fragment and division continues unopposed. Under conditions where fusion is compromised in mammalian cells, nearly identical changes in mitochondrial structure have been observed. Thus, these findings indicate that steady state mitochondrial structure in cells is a characteristic and specific indicator of fusion activity. Mounting evidence has pointed to a connection between mitochondrial dynamics and apoptosis in mammalian cells. These studies indicate that in mammalian cells mitochondrial dynamics are more integrated into cellular processes than in yeast cells and have evolved not only to distribute the organelle but also to aid in the regulation of cellular homeostasis. Mitochondrial fusion proteins attenuate apoptosis by inhibiting the release of cytochrome c from mitochondria, in part by controlling cristae structures. Thus, small molecules that inhibit mitochondrial […] may promote apoptosis and potentially act as novel chemotherapeutics and stimulation of apoptosis has become an attractive target of anti-cancer therapies. To identify inhibitors of mitochondrial division, we exploit the growth phenotypes of mitochondrial fusion-defective mutants. The temperature sensitive fusion alleles, such as fzo1-1 and mgm1-5, cause mitochondrial membranes to fragment in cells under non-permissive conditions and cells lose mtDNA, and are unable to grow in the presence of non-fermentable carbon source glycerol. Inhibiting mitochondrial division rescues growth. We have developed and optimized a luminescence cell viability assay in 1536 well format for the identification of inhibitors in the yeast mitochondrial fusion-defective assay.
The yeast glycerol stocks where kindly supplied by the laboratory of Dr. Jodi Nunnari, University of California, Davis. All yeast glycerol stock solutions were stored in single use aliquots at -80C. The CellTiterGlo luminescence reagent, containing luciferase and luciferin, were purchased from Promega, and the reagents were stored according to manufacturer's instructions. The Buffer components for the YPEG yeast growth medium were purchased from Sigma-Aldrich (St. Louis, MO). YPEG growth medium: 1% (w/v) yeast extract, 2% (w/v) Bacto-peptone, 3% Ethanol, 3% glycerol, 0.4mM Tryptophan, 0.36mM Adenine. qHTS Assay Protocol: 1.#Dispense 2.5 ul yeast growth medium per 1536 well plate. 2.#Transfer 23 nl per well of compound to plate. 3.#Dispense 2.5 ul yeast solution at appropriate seeding density per well. 4.#Incubate for 48 hours at 37C. 5.#Dispense 5 ul of CellTiterGlow solution per well. 6.#Incubate at ambient for 10 minutes. 7.#Read using bio-luminescence protocol on Viewlux.
Potency is the fitted concentration of half-maximal effect.

| Compound | Potency | growth rescue (activation) |
| --- | --- | --- |
| COc1ccc(Nc2ncnc3ccc(Br)cc23)c(OC)c1 |  | 2.1% |
| COCCCNC(=O)c1ccc(CNS(=O)(=O)c2ccc(NC(C)=O)cc2)cc1 | 0.631 µM (active) |  |
| O=C(CO/N=C/c1ccc(OC(F)F)cc1)NCc1ccc(F)cc1 | 6.31 µM (active) |  |
| CCCC[C@]12Cc3cc(OC)c(OC)cc3C(O1)C1=C(CC3(CCCCC3)OC1=O)O2 |  | -0.167% [at 9.22 µM] |
| Cc1cc(NC(=O)Nc2c[nH]c(=O)[nH]c2=O)ccc1Br |  | 0.148% |
| CCOc1ccc(/C(O)=C2\C(=O)C(=O)N(c3ccc(OC)cc3)C2c2ccccc2[N+](=O)[O-])cc1 (configuration not stated) |  | -5.38% |
| O=C(Nc1nnc(-c2ccccc2)o1)c1cc(-c2cccs2)nc2ccccc12 | 12.6 µM (active) |  |
| COc1cccc(-n2c(=O)c3c(C)c(C(=O)N(C)C)sc3n(CC(=O)NCCc3ccc(OC)c(OC)c3)c2=O)c1 |  | -2.48% |
| O=C(N/C(=C\c1ccc([N+](=O)[O-])cc1)C(=O)N1CCCCC1)c1ccco1 |  | 5.8% |
| CCCC(C)NC(=O)C1CCN(C(=O)C2CC(=O)N(c3ccc(C)cc3)C2)CC1 (configuration not stated) |  | -4.72% |
| COC(=O)c1c(NC(=O)c2cccs2)sc2c1CCCC2 | 14.1 µM (active) |  |
| Cc1ccc(C)c(NS(=O)(=O)c2cc(Br)cnc2N)c1 |  | 7.1% |
| COC(=O)c1c(NC(=O)CSc2nncs2)sc2c1CCCCC2 |  | 21.5% |
| COc1ccccc1-n1cnc2cc(C(=O)NCC3CCCO3)ccc21 (configuration not stated) |  | 0.667% |
| O=C(Nc1cccc(-c2nc3ccccc3o2)c1)c1cccc(Br)c1 |  | 1.19% |
| CN(C)C(=O)c1ccc(NC(=O)c2ccccc2-c2ccccc2)cc1 |  | -1.29% |
| Cc1ccc(S(=O)(=O)/N=C(/NC(=S)Nc2c(C)n(C)n(-c3ccccc3)c2=O)c2ccccc2)cc1 |  | 0.193% |
| CCCCN(C)CCCNC(=O)c1cc(-c2cccs2)nc2ccccc12 |  | -16.6% |
| CC1CC2C3CCC4=CC(=O)C=C[C@]4(C)[C@@]3(F)[C@@H](O)C[C@]2(C)[C@@]1(O)C(=O)CO (some centres not stated) |  | -2.79% |
| Cc1cc(C)cc(C(=O)OCC(=O)NCCNC(=O)COC(=O)c2cc(C)cc(C)c2)c1 |  | 2.13% |
| COC(=O)CN1C(=O)[C@H]2[C@@H](C3CC3)N3C(=O)CN(Cc4ccc(-c5ccccc5)cc4)C(=O)[C@@]3(Cc3ccccc3)[C@H]2C1=O |  | 4.79% |
| COc1cc(C2NC(=O)NC(c3ccccc3)=C2C(C)=O)c(Br)cc1OCC(N)=O (configuration not stated) |  | 2.71% |
| Cc1cccc2cc3c(N)c(C(=O)N4CCCc5ccccc54)sc3nc12 | 17.8 µM (active) |  |
| COc1ccc(S(=O)(=O)N2CCN(CC(=O)N3c4ccccc4CC3C)CC2)cc1OC (configuration not stated) |  | -2.4% |
| CCc1c(C)[nH]c(=S)c(C#N)c1C |  | 0.532% |
| O=C(NC1CCCC1)C(c1ccco1)N(C(=O)c1ccco1)c1ccc(F)cc1 (configuration not stated) |  | 0.928% |

| Compound | Potency | growth rescue (activation) |
| --- | --- | --- |
| COc1ccc(CCNC(=O)CN2C(=O)CCSc3ccccc32)c(OC)c1 |  | -10.5% |
| COc1cc(OC)cc(-c2c(-c3ccc(F)cc3)c3cc(-c4ccc5cc[nH]c5c4)ccc3n2C)c1 |  | 0.6% |
| CN(C)C(=O)c1ccc2c(c1)C1C3CCC(C3)C1C(c1ccccc1)N2 (configuration not stated) | 12.6 µM (active) |  |
| O=C(NC1CCCC1)C1CC(=O)N(c2ccc(F)cc2)C1 (configuration not stated) |  | 0.703% |
| CCCCCc1ccc(-c2ccc(C(=O)O)cc2)nc1 | 15.8 µM (active) |  |
| O=C(CN1CCSCC1)N/N=C/c1ccc(F)cc1 |  | -0.82% |
| O=C1CN(C(=O)CN2C(=O)NC3(CCCCC3)C2=O)c2ccccc2N1 |  | -1.41% |
| C[C@H](NC(=O)C1CC(=O)N(c2ccc3c(c2)OCCO3)C1)C(=O)N1CCC(C(=O)O)CC1 (some centres not stated) |  | 0.693% |
| COc1cccc(C(=O)NCCS(=O)(=O)NCC2CCCO2)c1 (configuration not stated) |  | -4.41% |
| COc1ccc(C(=O)N2CC3(C)CC2CC(C)(C)C3)cc1OC (configuration not stated) |  | 2.86% |
| CCn1cc(/C=C(\NC(=O)c2ccc(C)cc2)C(=O)NCCN2CCOCC2)c2ccccc21 |  | 2.95% |
| COc1ccccc1-n1c(-c2ccc(C)cc2)cn2c3c(=O)n(C)c(=O)n(C)c3nc12 |  | 4.07% |
| CCc1nccn1CCC(=O)N1CCCC(N2CCN(c3ccccc3F)CC2)C1 (configuration not stated) |  | -10.1% |
| O=C1CCCC2=C1C(c1cccs1)CC(=O)N2c1ccc(F)cc1 (configuration not stated) |  | 3.59% |
| OCCn1c(-c2ccccc2)csc1=Nc1ccccc1 | 11.2 µM (active) |  |
| COc1ccc([C@H]2CC(=O)C=C(c3ccc(C)cc3)C2)cc1 |  | 25.8% |
| COc1ccc(NS(=O)(=O)c2ccc(C)c(C(=O)N(C)Cc3ccc(OC)cc3OC)c2)cc1 |  | 3.44% |
| Cc1nc(COc2cc3oc(=O)cc(C)c3cc2Cl)cs1 |  | 3.56% |
| CC(CN1CCOCC1)OC(=O)c1ccc(Cl)cc1Cl (configuration not stated) |  | -1.69% |
| CC(=O)/C(C)=N/O | 20.6 µM (active) |  |
| COc1cc(OC)cc(-c2c(-c3cccs3)c3cc(-c4ccc(OC)nc4)ccc3n2C)c1 |  | -3.31% |
| CC1CCN(C(=O)c2ccc(CSc3ccc(Cl)cc3)cc2)CC1 |  | 19.4% |
| Nc1ncnc2c1c(I)cn2[C@@H]1C[C@H](N)[C@@H](O)[C@H]1O |  | -0.615% |
| COc1ccccc1N(C)S(=O)(=O)c1ccc(C(=O)NC2CCCCCC2)cc1 |  | -3.35% |
| Cc1csc(=Nc2ccccc2)n1CCO |  | -1.72% |
| C=C(C)C1CC=C(C)/C(=N\NC(=O)CNc2ccccc2OC)C1 (configuration not stated) |  | 24.6% |
